Assay results from the supplement of paper PMC3484114.
± gives the standard deviation.

These compounds were tested on OVCAR-3-derived ovarian cancer stem-like cells (spheroids) (assay: cell growth relative to untreated control; higher = more growth (less inhibition)). Details: 2.29 µM; 96 h.
Outline: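 Percent growth was calculated against untreated wells once blanks were subtracted and Grubbs outliers removed. The cells were OVCAR-3 spheroid-derived stem-like cells, trypsinized and plated at 50,000 cells/mL in stem cell medium on ultra-low attachment 96-well plates for a 24 h preincubation. They were then exposed to compounds at 2.29 uM for 96 h at 37°C, 5% CO2, in 4 replicate wells, and viability was measured by TOX8 resazurin fluorescence (ex 560/em 590 nm) after 4 h.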
For `Cc1c(C(=O)C/C(=N\O)C(=O)Nc2cc(Cl)c(Cl)cc2Cl)[n+](=O)c2ccccc2n1[O-]`, the cell growth was 68.5 ± 17%. In the case of `Cc1ccc(NC(=O)c2cccc([N+](=O)[O-])c2O)c(C)c1`, the cell growth is reported as 110 ± 19%. For `COC(=O)C1c2cc3c(c(O)c2C(OC2OC(C)C(OC)C(C)(OC)C2OC)CC1(C)O)C(=O)c1c(O)cc2c(c1C3=O)OC1OC2(C)C(O)C(N(C)C)C1O` (centres undefined), the cell growth was 51.8 ± 47%. `O=C(CCCN1CCC(C(O)c2ccc(F)cc2)CC1)c1ccc(F)cc1` (centres undefined) was tested, and the cell growth was 99.7 ± 22%. `COc1ccc2cc1Oc1ccc(cc1)CC1c3c(cc(OC)c4c3Oc3cc5c(cc3O4)CCNC5C2)CCN1C` (centres undefined) gave a cell growth of 71.8 ± 23%. For `O=C(Nc1ccc(Sc2ccc(N=Nc3c(O)c(S(=O)(=O)O)cc4cc(S(=O)(=O)O)ccc34)cc2)cc1)c1ccc(N=Nc2c(O)ccc3c(S(=O)(=O)O)cc(S(=O)(=O)O)cc23)cc1`, the cell growth was 95.9 ± 9.6%. `N#CC(C#N)=Cc1ccc(Oc2ccccc2)cc1` was tested, and the cell growth was 86.2 ± 51%. `Cc1ccc(S(=O)(=O)SC/C=C/CSS(=O)(=O)c2ccc(C)cc2)cc1` gave a cell growth of 113 ± 25%. Work on `Cc1ccc(NC(=O)c2cc3ccccc3c(N=Nc3ccccc3O)c2O)c(C)c1` yielded a cell growth of 75.2 ± 20%. With `Oc1ccc(-c2nc3ccccc3s2)cc1` the cell growth was 94.8 ± 14%. Compound `CNC(=O)c1cc(NC(=O)N(CCC#N)CCN(C(=O)N[C@@H](Cc2ccccc2)C(=O)N[C@@H](CC(C)C)C(=O)NC)c2ccccc2)ccc1OC` has a cell growth of 98.9 ± 15%. `Cc1cc(NC(=O)NC(=O)c2ccccc2NC(=O)CN)ccc1Oc1ncc(Br)cn1` showed a cell growth of 49.8 ± 9%. For `O=C1C(c2cnc3ccccc3n2)=C(O)c2ccccc21`, the cell growth was 197 ± 48%. `Cc1c2ccncc2cc2c1[nH]c1ccccc12` gave a cell growth of 101 ± 20%.
